# AHR act – activators of human aryl hydrocarbon receptor; AID 2796; actives 2.5% (n = 320,000); P35869; activation, % at 5 µM; AHR-responsive luciferase reporter cells, luminescence; in the data active = activation above about 47%;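 note: 0% = vehicle wells and 100% = reference agonist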
# DAX1 inh-1 – DAX1 (NR0B1) inhibition, primary screen; HEK293T StAR-luciferase reporter, SF-1/DAX-1 repression relief; inhibition, % at 6.8 µM; AID 652010; actives 1.1% (n = 370,000);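 active = inhibition above the mean over all tested compounds plus 3 SD, cut at about 3.6% in these data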;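 note: 0% = DAX-1 cells with DMSO and 100% = cells lacking DAX-1 with DMSO; higher inhibition means more luminescence from relief of DAX-1 repression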
# ssDAF-12 act – activates DAF-12 receptor from parasite S. stercoralis; actives 1% (n = 370,000); HEK293 ssDAF-12/GRIP1 lit1-tk-luc reporter, luminescence; % of 3 µM dafachronic acid response; AID 652126; activation, % at 6.8 µM;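 active = activation above the mean over all tested compounds plus 3 SD, cut at about 0.9% in these data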;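 note: 0% = DMSO-only wells and 100% = 3 µM delta7-dafachronic acid wells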
# hcDAF-12 act – H. contortus DAF-12 activation, primary screen; HEK293 hcDAF-12 lit1-tk-luc reporter, luminescence; 0% DMSO, 100% Δ7-dafachronic acid; actives 1.4% (n = 370,000); activation, % at 6.8 µM;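 active = activation above the mean of all tested compounds plus 3 SD, cut at about 5.5% in these data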;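 note: 100% = response to 3 µM Δ7-dafachronic acid high control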
# hgDAF12 agonist – agonists of H. glycines DAF-12 nuclear receptor; AID 687014; HEK293 GAL4-hgDAF12 UAS-luciferase reporter, agonist luminescence; normalized to butyrate control; actives 1.8% (n = 370,000); activation, % at 6.8 µM;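 active = activation above a cutoff set at the mean of all screened compounds plus 3 SD, cut at about 10% in these data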;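 note: 0% = DMSO wells and 100% = sodium butyrate wells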
# DAX1 inh-2 – NR0B1 (DAX1) inhibition; P51843; HEK293 Gal4-DAX1 luciferase reporter, luminescence; inhibition, % at 6.75 µM; actives 0.99% (n = 340,000); AID 504766;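 active = inhibition above the mean over all tested compounds plus 3 SD, cut at about 4.2% in these data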;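 note: 0% = DAX1-transfected cells with DMSO and 100% = empty-vector control cells with DMSO; inhibition shows as a rise in luminescence from relieved DAX1 repression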
# Target sequence (P51843 207-470 limits assumed): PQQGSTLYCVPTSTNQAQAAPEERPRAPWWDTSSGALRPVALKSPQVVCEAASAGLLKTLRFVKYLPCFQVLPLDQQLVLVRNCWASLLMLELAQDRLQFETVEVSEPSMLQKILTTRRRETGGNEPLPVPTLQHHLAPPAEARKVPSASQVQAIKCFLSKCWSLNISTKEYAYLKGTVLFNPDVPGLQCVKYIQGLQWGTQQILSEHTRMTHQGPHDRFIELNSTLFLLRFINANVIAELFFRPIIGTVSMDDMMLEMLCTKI
# DAX1 conf – confirmation of human DAX1 (NR0B1) inhibitors. AID 652134. inhibition, % at 6.8 µM. HEK293T StAR-promoter luciferase reporter, SF-1/DAX-1 repression. actives 87% (n = 2,400). shares compounds with DAX1 inh-1;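 active = inhibition above the average of every tested compound plus 3 SD, cut at about 3.8% in these data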;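 note: 0% = DAX-1 cells with DMSO and 100% = no DAX-1 control cells with DMSO; active compounds raise luminescence by relieving repression of the StAR reporter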
# SF1 mutant ctr – nonselective inhibitor or artifact in SF-1 mutant DAX1 counter-screen | shares compounds with DAX1 inh-1 | HEK293 StAR-luciferase, SF-1 AF2 mutant, luminescence | inhibition, % at 6.8 µM | actives 78% (n = 2,400) | AID 652136;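 active = inhibition above the mean of all tested compounds plus 3 SD, cut at about 3% in these data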;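 note: 0% = DAX-1 transfected cells with DMSO and 100% = cells without DAX-1 with DMSO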
# LXRb hcDAF ctr – counter-screen for hcDAF-12 agonists: agonists of human LXR-beta | HEK293 Gal4-LXR tk-luc reporter, luminescence, 24 h; normalized: DMSO 0%, positive control 100% | 3,400 tested, under 10 active | AID 743027 | shares compounds with hcDAF-12 act | activation, % at 6.8 µM;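 active = mean percent activation of the reporter above a cutoff set as the average over tested compounds plus their standard deviation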
# Target sequence (P55055 whole entry, looked up, the tested form may be a part): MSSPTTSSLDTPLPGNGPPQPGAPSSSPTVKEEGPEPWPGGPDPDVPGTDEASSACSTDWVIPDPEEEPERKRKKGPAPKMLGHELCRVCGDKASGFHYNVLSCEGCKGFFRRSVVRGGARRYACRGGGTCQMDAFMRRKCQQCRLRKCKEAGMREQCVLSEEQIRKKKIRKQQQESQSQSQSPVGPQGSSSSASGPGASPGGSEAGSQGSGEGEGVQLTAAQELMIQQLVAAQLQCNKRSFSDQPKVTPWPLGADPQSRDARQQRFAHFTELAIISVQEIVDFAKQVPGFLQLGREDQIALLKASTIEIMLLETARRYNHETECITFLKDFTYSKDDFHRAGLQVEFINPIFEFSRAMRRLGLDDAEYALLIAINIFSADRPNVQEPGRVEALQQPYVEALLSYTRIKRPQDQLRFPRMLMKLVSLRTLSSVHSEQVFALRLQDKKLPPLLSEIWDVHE
# hcDAF12 ag – hcDAF-12 agonism, confirmation assay. actives 61% (n = 3,400). shares compounds with hcDAF-12 act. activation, % at 6.8 µM. HEK293 hcDAF-12 lit1-tk-luc reporter, luminescence; % of Δ7-dafachronic acid response;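 active = mean activation across triplicate tests above the threshold derived from the earlier primary screen, cut at about 5.5% in these data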;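 note: 0% = DMSO only wells and 100% = 3 µM Δ7-dafachronic acid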
# hgDAF12 conf – confirmation of H. glycines DAF-12 agonists; actives 80% (n = 3,300); shares compounds with hgDAF12 agonist; activation, % at 6.8 µM; HEK293 GAL4-hgDAF12 luciferase reporter, agonist mode; percent of butyrate response;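 active = mean activation over triplicate wells above the hit cutoff derived from the earlier primary screen, cut at about 11% in these data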;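 note: 0% = DMSO low control and 100% = 2 mM sodium butyrate high control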
# LXRb DAF12 ctr – LXR-beta agonism as DAF-12 counter-screen; HEK293 Gal4-LXR luciferase reporter, 24 h; activation, % at 6.8 µM; 3,300 tested, under 10 active; shares compounds with hgDAF12 agonist;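 active = mean activation of the triplicate above a set limit carried over from the primary screen, none filed active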
# An asterisk follows results filed as active; / = no result shown. An excerpt weighted towards active compounds, which were near 5.7% of everything screened.
SMILES,AHR act,DAX1 inh-1,ssDAF-12 act,hcDAF-12 act,hgDAF12 agonist,DAX1 inh-2,DAX1 conf,SF1 mutant ctr,LXRb hcDAF ctr,hcDAF12 ag,hgDAF12 conf,LXRb DAF12 ctr
COc1ccc(C(=O)NC(=O)NC2(C(Cl)(Cl)Cl)OCCO2)cc1,9,12*,1.0*,9.7*,25*,3,16*,6.0*,1,9.1*,20*,1
CCCCCCN1C=CC(=C2C(=O)c3ccccc3C2=O)C=C1,-3,9.4*,1.1*,8.6*,14*,-2,0,-4,1,6.1*,6,1
O=C(/C=C/c1ccccc1)Nc1ccc2c(c1)OCCO2,-6,7.4*,1,4,18*,-1,14*,6.5*,/,/,23*,1
CC(=O)N1CCOc2ccc(S(=O)(=O)N3CCC(C(=O)NCc4ccc(Cl)cc4)CC3)cc21,/,-1,0,0,2,-1,/,/,/,/,/,/
O=C(CSc1cnc2ccccc2n1)c1ccc(F)cc1,39,5.4*,1.1*,9.2*,19*,-2,7.3*,4.4*,1,4,17*,1
Cc1ccc(/C=N/Nc2ccc(C(=O)O)cc2)o1,9,4.6*,1,6.3*,16*,3,8.4*,6.6*,/,/,13*,0
CC1CCN(c2ncnc3c2cnn3-c2ccccc2)CC1,-9,7.7*,0,4,15*,2,14*,12*,/,/,14*,1
O=C(Nc1ccnn1C1CCN(CCCc2ccccc2)CC1)c1cccc(F)c1,-2,0,-1,-2,1,0,/,/,/,/,/,/
CCC(CC)c1nnc(NC(=O)c2ccc3ccccc3n2)s1,31,4.6*,2.1*,11*,10,2,10*,6.8*,1,11*,/,/
COC(=O)c1ccc(-c2nc3cc(N)ccc3o2)cc1,0,-1,-2,-3,-5,-3,/,/,/,/,/,/
O=C(Nc1ccc2c(c1)CCC2)c1ccccc1F,22,6.7*,1,15*,20*,2,14*,7.2*,2,12*,21*,1
COc1ccc(OC)c(Nc2nc(=O)c3cccnc3s2)c1,/,/,/,/,/,1,/,/,/,/,/,/
Cc1cccc(CCNC(=O)c2cccc(N3CCCC3=O)c2)c1,8,7.3*,0,7.4*,11*,1,9.5*,4.0*,1,7.2*,/,/
COc1ccc(N=C2C(=Nc3ccc(OC)cc3)N(c3ccccc3)C(=S)N2C(=O)c2ccc(Cl)cc2)cc1,2,4.5*,0,4,15*,0,6.0*,5.8*,/,/,18*,1
C=C(C)Cn1c2ccc(NC(=O)NCCc3ccccc3)cc2c(=O)n1C,/,0,-2,-1,-3,/,/,/,/,/,/,/
O=C(Nc1ccccc1Cl)c1ccc2c(=O)n3c(nc2c1)CCC3,-2,12*,0,3,15*,0,8.8*,5.0*,/,/,14*,1
Cc1ccc(-c2nnc(Nc3ccccc3)o2)cc1,-4,5.5*,0,8.0*,6,-5,19*,8.6*,2,6.5*,/,/
COc1ccc2cc3cc(C(=O)N4CCCCC4C)oc3nc2c1 (stereo not given),-1,11*,0,4,14*,-1,10*,5.3*,/,/,17*,1
CN(N=Cc1cccc2cccnc12)c1ccc([N+](=O)[O-])cc1[N+](=O)[O-],/,0,0,1,-2,1,/,/,/,/,/,/
Cc1ccc(C(=O)NCCN(C)C)c(C)c1,6,0,-1,-2,0,0,/,/,/,/,/,/
Cc1cc(C)nc(NC(=O)c2ccc(C)c(C)c2)n1,13,0,-1,0,2,0,/,/,/,/,/,/
CCC1CSC(=Nc2ccc(C)cc2)N1C(=O)CN1C(=O)NC2(CCCC2)C1=O (stereo not given),0,10*,0,8.4*,13*,0,9.1*,3,1,6.3*,/,/
Cn1c(=O)oc2cc(S(=O)(=O)NCCC(=O)N3CCN(c4ccccc4F)CC3)ccc21,2,0,-1,-2,1,0,/,/,/,/,/,/
CCc1ccc(-c2cc(C(=O)Nn3cnnc3)c3ccccc3n2)cc1,-4,6.0*,1,11*,6,-5,11*,4.2*,1,11*,/,/
CCN1CCN(c2ccc(S(=O)(=O)N3CCCCC3)cc2NC(=O)c2cc3ccccc3o2)CC1,9,-4,-1,-1,-1,0,/,/,/,/,/,/
SMILES,AHR act,DAX1 inh-1,ssDAF-12 act,hcDAF-12 act,hgDAF12 agonist,DAX1 inh-2,DAX1 conf,SF1 mutant ctr,LXRb hcDAF ctr,hcDAF12 ag,hgDAF12 conf,LXRb DAF12 ctr
COc1cc(Cl)ccc1OCc1cc(C(=O)N2CCCC(OC)C2)no1 (stereo not given),13,8.1*,0,4,18*,1,6.6*,4.1*,/,/,17*,1
[N-]=[N+]=NC[C@H](Cc1ccccc1)N1CC[C@@H](OCc2ccccc2)CCC1=O,0,-1,-1,-1,1,-1,/,/,/,/,/,/
c1ccc(N=Nc2ccc(C3=NCCO3)cc2)cc1,/,11*,1,7.9*,18*,3,19*,9.0*,1,5,16*,1
CC1Sc2ccc(C(=O)Nc3ncccc3O)cc2NC1=O (stereo not given),25,13*,0,5,18*,2,8.3*,3.2*,/,/,15*,1
COC(=O)c1ccc(N/C=C\C(=O)c2ccc3c(c2)OCO3)cc1,-4,1,-1,0,-2,1,/,/,/,/,/,/
Nc1c(C(=O)Nc2cccc(F)c2)nnn1-c1ccc2c(c1)OCCO2,-6,4.5*,1,7.0*,17*,-1,16*,5.2*,2,8.4*,18*,1
CCc1nnc(NC(=O)C=C(C)C)s1,3,2,0,1,8,2,/,/,/,/,/,/
O=C(Nc1ccccc1Cl)c1ccccc1,-4,1,-1,-1,4,1,/,/,/,/,/,/

# Compound activity as filed in PubChem BioAssay.
